# Data reported in PubChem BioAssay (NCI).
# Values joined by “and” are separate entries in the source; they are usually repeats but may differ in a detail not shown here. Equal entries are not always repeated. Compounds without any hit were thinned out: in the full panel of roughly 83,000, 20% have a hit.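 For each line, cells grew in 96-well plates with the test compound present at a single concentration for 48 hours.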 Active and inactive are the calls of the source. The calls were made as follows: active = growth percent below 10; inactive = the rest.
# System: DU-145 prostate
# Experiment: NCI-60 one-dose screen, 48 h (100 = growth as untreated, 0 = no growth, -100 = all killed)
# Conditions: 10 µM unless noted
row,Structure (SMILES),growth
1,CN1CCN(CCCN2c3ccccc3Sc3ccc(Cl)cc32)CC1,91% (inactive) and 104% (inactive)
2,Nc1ncc(-c2ccc3ncnc(N4CCc5ccc(Cl)cc54)c3c2)cc1C(F)(F)F,17.6% (inactive)
3,CC(C)(C)c1cc(NC(=O)Nc2ccc(-c3cn4c(n3)sc3cc(OCCN5CCOCC5)ccc34)cc2)no1,35.5% (inactive) and 45.5% (inactive)
4,CC1(Cc2ccccc2)CC2=C(C(=O)O1)C(c1ccccc1)NC(=O)N2 (stereo not drawn),111% (inactive)
5,COc1cc(C=O)ccc1Oc1ccc([N+](=O)[O-])cc1[N+](=O)[O-],110% (inactive)

# System: K-562 leukemia
# Experiment: as above
# Conditions: 10 µM unless noted
row,Structure (SMILES),growth
1,COc1ccc(C/C(C)=C(/c2ccc(OCCN3CCCC3)cc2)c2ccc(OC(=O)NCc3ccccc3)cc2)cc1,1.16% (active)
2,CCN(CC)CCOc1ccc(/C(=C(\Cl)c2ccccc2)c2ccccc2)cc1,-2.92% (active) and 28% (inactive)
3,Cc1ccc(/C=C2\COc3ccc(O)c(O)c3C2=O)cc1,13% (inactive)
4,COc1ccc2c(c1)oc1c(C)c3c(c(C)c12)C(=O)N(Nc1ccccc1)C3=O,101% (inactive)
5,CCC(=C(c1ccc(OCCCN(C)C)cc1)c1ccc(OCCCN(C)C)cc1)c1ccc(Cl)cc1,0.345% (active)
6,CCOC(=O)c1c(-c2ccc(C)cc2)c(C#N)c(=O)n(-c2cccc(C(F)(F)F)c2)c1N,97.8% (inactive)
7,S=c1nc(CS)[nH]c2ccccc12,104% (inactive)
8,O=C(N/N=C/c1ccc(O)cc1O)c1cccc(Nc2ccnc(C(F)(F)F)c2)c1,21.6% (inactive)
9,CCN(CC)CCCN1C(=O)c2c(c(C)c3c(oc4cc(OC)ccc43)c2C)C1=O,-31.5% (active)
10,Cc1ccc(NC(=O)c2ccc(CN3CCN(C)CC3)cc2)cc1Nc1nccc(-c2cccnc2)n1,2.02% (active)
11,COc1cc(/C=C2/C=C(c3ccc(C(C)(C)C)cc3)N(CCc3ccc(S(N)(=O)=O)cc3)C2=O)cc(OC)c1OC,24.5% (inactive)
12,O=c1c(/C=C/c2ccco2)nnc2sc(Nc3ccc(Cl)cc3)nn12,97.9% (inactive)
13,Nc1[nH]nc(Nc2ccccc2)c1-c1nc2ccccc2s1,4.83% (active)
14,CCCCCCCCn1ccc2cc(NC(=O)CN3CCN(c4nc(C)cc(N5CCCCC5)n4)CC3)ccc21,56% (inactive)
15,CC/C(=C(/c1ccc(O)cc1)c1ccc(OCCN2CCCCCC2)cc1)c1ccc(Cl)cc1,-21.5% (active)
16,C=C(C)[C@@H]1CC[C@]2(C(=O)N3CCN(C)CC3)CC[C@]3(C)[C@H](CC[C@@H]4[C@@]5(C)CC(CCCNC(C)=O)(CCCNC(C)=O)[C@H](OC(C)=O)C(C)(C)[C@@H]5CC[C@]43C)[C@@H]12,81.1% (inactive)
17,CCN(c1cc(-c2ccc(CN3CCC(/C=C/S(=O)(=O)c4ccccc4)CC3)cc2)cc(C(=O)NCc2c(C)cc(C)[nH]c2=O)c1C)C1CCOCC1,40.6% (inactive)
18,Nc1nc(N)c2c(n1)NC(c1ccc(Cl)cc1)CC(c1cccc(Nc3ccncc3)c1)=N2 (stereo not drawn),27% (inactive)
19,C=C(c1ccc(C(=O)O)cc1)c1cc2c(cc1C)C(C)(C)CCC2(C)C,53.4% (inactive) and 58.5% (inactive)
20,O=C1OCC2=C1C(c1cccc([N+](=O)[O-])c1)c1cc3c(cc1N2CCO)CCC3 (stereo not drawn),7.29% (active)
21,CCN(CC)/C([O-])=c1\cccc\c1=C1\N=C(c2ccccc2)N=C1[n+]1ccc(-c2ccccc2)cc1,96.7% (inactive)
22,Cc1nc(-n2[nH]c(=O)ccc2=O)sc1N=Nc1ccccc1,101% (inactive)
23,Cc1ccc(-c2nc3nc(-c4ccccc4)nc(N4CCCNCC4)c3o2)cc1,-76.4% (active)
24,O=C([C@H]1C[C@H]1c1ccc(S(F)(F)(F)(F)F)cc1)N1CCN(c2cc(Cl)ccc2C(F)(F)F)CC1,74.2% (inactive)
25,OB(O)c1ccsc1-c1nc2ccc3[nH]ncc3c2c2c1CCCC2,55.9% (inactive)
26,CC[C@]12CN3CCc4c([nH]c5ccccc45)[C@@](C(=O)OC)(c4cc5c(cc4OC)N(C)[C@H]4[C@@](O)(C(=O)OC)[C@H](OC(C)=O)[C@]6(CC)C=CCN7CC[C@]54[C@@H]76)CC(C3)[C@H]1O2 (stereo partly drawn),16.6% (inactive)
27,COC(=O)N/N=C/c1c[n+]([O-])c2ccccc2[n+]1[O-],103% (inactive)
28,Cn1ccnc1CN1CCSC(C(=O)Nc2ccccc2)C1 (stereo not drawn),92.1% (inactive)
